Compound activity: PubChem, National Center for Advancing Translational Sciences (NCATS)
Only a selection was taken, and hits are over-represented in it overall.
KDM5B inhibitor: Primary screen for KDM5B Histone Demethylases FDH-coupled qHTS | Lysine-specific demethylase 5B (Homo sapiens), Q9UGL1 | KDM5B demethylase, FDH-coupled NADH fluorescence (FDH is formaldehyde dehydrogenase) | Potency, µM (series often up to 57.7 µM), actives largely listed as inhibitors | 220,000 tested, 2.6% active | AID 1347165, 2019; active means well fitted inhibition curve with a large enough effect; further: nearly all actives have a fitted effect of over 70% in size
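Measured: NADH fluorescence change, 30 min, RT. System: KDM5BΔAP 200 nM final, H3K4me3 peptide, α-KG, Fe(II), ascorbate, NAD⁺ plus FDH, pH 7.5 HEPES. Compounds: titrated, 10 min pre-incubation with enzyme.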
Of the large screens only hits and unclear results are named; the others gave an inactive call.

COc1ccc(NC(=O)CCc2c(C)[nH]n(-c3ccc(F)cc3)c2=O)cc1OC	none
COc1ccc(-c2noc(-c3nc(-c4cc(OC)c(OC)c(OC)c4)no3)n2)cc1	none
COc1ccc(Nc2nc(-c3ccc(C)cc3C)cs2)cc1	none
O=[N+]([O-])/C(=C(\Sc1ccc(Cl)cc1)c1ccccc1)c1ccccc1	none
N#Cc1cccc(-c2cn3c(n2)N(C(=O)C2CCC2)CCC3)c1	KDM5B inhibitor 22µM
Cc1oc2cc(OCCN3CCC(C(N)=O)CC3)ccc2c(=O)c1-c1ccc(Br)cc1	none
CCc1noc(C)c1C(=O)Nc1sc(Cc2ccccc2)cc1C(N)=O	none
C=CCNC(=O)[C@@H]1Cc2cn(CC=C)c3cccc(c23)[C@H](CC(C)C)N1	none
COc1cccc(NC(=O)c2ccnc(-c3nnc4ccc(N5CCN(C)CC5)nn34)c2)c1	none
CCOC(=O)C(C)Oc1ccc2c(=O)c(Oc3ccc(C(=O)OC)cc3)c(C)oc2c1 (stereo not given)	none
O=C(Nc1nc2c(s1)CCCC2)C1CC(=O)N(CC(F)(F)F)C1 (stereo not given)	none
O=C1[C@@H]2C[C@@H](CN2Cc2ccc(Cl)cc2)Oc2ccccc2N1CC1CC1	none
CS(=O)(=O)c1ccc(Cl)c(NC(=O)CCCc2cccs2)c1	none
S=C(NCc1ccc(Cl)cc1)NC1CC2CCC1C2 (stereo not given)	none
CCn1c(C)c(C(C)=O)c2cc(OCC(O)CN3CCOCC3)ccc21 (stereo not given)	none
CNC(=O)c1ccc2ccnn2c1	KDM5B inhibitor 35µM
Cc1cc(C)c(CNCCS(=O)(=O)c2ccccc2)c(C)c1	none
c1ccc(Cn2nc(C3CCOCC3)nc2C2CCC2)cc1	none
COC(=O)[C@@H]1Cc2ncn(Cc3ccc(OC)cc3)c2CN1C(=O)CC(C)(C)CC(=O)O	none
Fc1ccc2nc(CO[C@H]3CN(Cc4ccccn4)C[C@H]3F)[nH]c2c1	none
COC[C@@H]1CN(C(=O)c2ccc(OC)cc2C)C[C@H]1c1ccncc1	none
Cc1ccccc1-c1[nH]nc2ncc(-c3cnn(C)c3)nc12	KDM5B inhibitor 32µM
O=C(CSc1nc2cc(Cl)ccc2s1)NC1CCCCCCC1	none
C#CC1(O)CC(C)(C)NC(C)(C)C1	none
COCCNC(=O)c1nc(-c2ccc(OC)cc2)c2ccccn12	KDM5B inhibitor 89µM
c1cc(CN2CCOCC2)cc(-c2cnn3ccccc23)c1	KDM5B inhibitor 32µM
O=C(NNC(=O)C1CCOC1)c1cccc([N+](=O)[O-])c1 (stereo not given)	none
COCCN1C(=O)CS(=O)C12CCN(C(=O)Nc1ccc(OC)cc1)CC2 (stereo not given)	none
COc1ccc(-c2ocnc2C(=O)Nc2cc(Cl)c(OC)cc2OC)cc1	none
Cc1cc(=O)oc2cc(OCC(=O)NC3CCCc4c3[nH]c3ccccc43)ccc12 (stereo not given)	KDM5B inhibitor 16µM
COC(=O)c1ccc(OCC(=O)c2ccc3c(c2)OCCO3)cc1	none
COc1nc2ccccc2nc1N1CCC(C(=O)Nc2ccc(I)cc2)CC1	none
Cc1nc(CCNC(=O)c2ccccn2)cs1	none
CSc1nc(C(C)C)nc(C)c1C(=O)Nc1ccc(Cl)cc1C	none
Cn1cc([C@@H](NC(=O)c2cc(=O)n(-c3ccccc3)[nH]2)C2CC(O)C2)cn1 (stereo not given in full)	none
O=S(Cc1ccc(Cl)cc1)Cc1cccc(Cl)c1 (stereo not given)	none
O=C(NCC1CCN(c2cc(-c3ccc(F)cc3)[nH]n2)CC1)c1n[nH]c2c1CCCC2	none
NC(=O)Cc1c[nH]c2ncc(-c3ccccc3F)cc12	KDM5B inhibitor 35µM
CCc1ccc(NC(=O)Cn2cc(OC)c(=O)cc2CSc2ccc(F)cc2)cc1	none
CC(Nc1ccc(NS(C)(=O)=O)cc1)C(=O)Nc1ccc(Cl)cn1 (stereo not given)	none
Cc1cc(C(=O)N2CCC(NC(=O)C3CCCCC3)CC2)c2ccccc2n1	none
O=C(NCc1ccco1)C(c1ccccc1)c1ccccc1	none
CCC1=C(C(=O)OC)C(c2cccc(C)c2)N2C(CC(=O)NCC3CC3)=CSC2=N1 (stereo not given)	none
NCCC(=O)N1CCCC(N2CCN(Cc3ccc4c(c3)OCO4)CC2)C1 (stereo not given)	none
COCC(=O)N1CCC(Oc2cnc3c(ccn3-c3cncnc3)c2)CC1	none
CC(=O)c1cccc(NC(=O)O[C@@H]2CO[C@H]3[C@@H]2OC[C@@H]3Nc2nccc(-c3ccccc3)n2)c1	none
CN(Cc1ccccc1)C(=O)[C@@H]1Cc2nc[nH]c2CN1C	none
O=C(Cc1ccccc1)NC1CCCc2c1[nH]c1ccccc21 (stereo not given)	none
CCOc1nc2ccccc2nc1N1CCC(C(=O)Nc2ccc(C(C)=O)cc2)CC1	none
O=C(/C=C/c1ccc(-c2cc(Cl)ccc2Cl)o1)c1ccccc1	none
N#Cc1nc(C2CC2)oc1N1CCN(C(=O)c2cncc(Br)c2)CC1	none
Cc1ccc(-c2cn3c(n2)N(C(=O)Cn2ccnc2C)CCC3)cc1	none
O=C(NCC1CCCO1)c1ccc2c(c1)CC(=O)N2Cc1ccccc1 (stereo not given)	none
Cc1ccc2[nH]c(CSc3nnc(C)s3)cc(=O)c2c1	none
O=C1c2cc(N3CCOCC3)nc(-c3cccc(O)c3)c2CN1CC(F)(F)F	KDM5B inhibitor 39.8µM
CCC(C)c1ccc(NC(=O)CC(C)C)cc1 (stereo not given)	none
CCNC(=O)O[C@@H]1CO[C@H]2[C@@H]1OC[C@@H]2NC(=O)c1ccccn1	none
Cc1cccc(NC(=O)C2CCCN(C(=O)Nc3ccc(F)cc3)C2)c1 (stereo not given)	none
O=C(NCCc1ccc(F)cc1)c1cc(-c2cccnc2)nc2ccccc12	none
CC(=O)Nc1ccc(NCC(=O)NCc2ccc(Cl)cc2)c(C(F)(F)F)c1	none
O=C(Cn1nc(-c2ccc(F)cc2)ccc1=O)N1CCc2ccccc2C1	none
O=c1cc(N2CCOCC2)oc2c(-c3cncnc3)nccc12	KDM5B inhibitor 25.1µM
O=C(NCC1Cn2cccc2CN1Cc1ccccc1)C1CC1 (stereo not given)	KDM5B inhibitor 28µM
Cc1cccc(N2CCN(Cc3ncc(-c4ccc(F)cc4)o3)CC2)c1C	none
CCn1c(=O)n(CC(=O)N(C)CC(=O)Nc2ccccc2Br)c2ccccc21	none
CCOc1ccc(S(=O)(=O)N(CC(=O)Nc2cccc(C)c2)c2ccccc2)cc1	none
COc1cccc(CNC(=O)Cn2cccc2-c2nc(-c3ccc4c(c3)OCO4)no2)c1	KDM5B inhibitor 28µM
N#C/C(=C/c1ccc(O)cc1)c1nc2ccccc2o1	none
Brc1ccc(-c2noc(/C=C/c3ccccc3)n2)cc1	none
CCCCCCNC(=O)CCNC(=O)c1ccccc1	none
